The list is not random: actives were taken first. Their share in the collection is about 3.4%.
PGC1a acetyl inh = inhibitors of PGC1a acetylation signal, primary screen, cell-based, U2OS, AlphaScreen, inhibitor mode. actives 0.17% (n = 350,000). AID 651687, 2012. AlphaScreen anti-acetyl-lysine; with virally co-expressed GCN5 acetyltransferase. inhibition, % at 15.6 µM;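 active = every replicate shows inhibition of at least 40%; inconclusive = mean inhibition at least 40% but some replicate below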;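 also: 0% = neutral control wells and 100% = positive control wells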
PAX8 reporter = inhibitors of PAX8-driven TPO luciferase reporter, primary screen, RMG-I cells, single concentration; actives 1.2% (n = 360,000); inhibition, % at 12.6 µM; SteadyGlo, 24 h;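 active = mean replicate inhibition at least 60% with every replicate also reaching 60%; inconclusive = only one of the two criteria is met; inactive = mean below 60% and not all replicates reaching 60%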;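 also: luciferase light reporting Pax8 driven TPO promoter activity; plate controls were median of neutral control wells for no effect and mitoxantrone controls for full effect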
EWS-Fli inh = EWS/Fli-driven NR0B1 reporter inhibitors, primary screen, A673 cells, NR0B1 luciferase, luminescence, MLPCN library; viability-normalised; inhibition, % at 12.6 µM; actives 0.67% (n = 350,000);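 active = mean inhibition of at least 50% after viability correction, with every replicate also passing that limit; inconclusive = mean reaches 50% but only one of two replicates passes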;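 also: firefly luciferase signal divided by Alamar Blue viability fluorescence both relative to DMSO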
SIRT5 block = SIRT5 desuccinylase inhibitors, primary screen, biochemical, fluorescence imaging, single point, set 5; Purified SirT5, succinyl-peptide AMC, trypsin-coupled fluorescence; inhibition, % at 15 µM; actives 1.1% (n = 330,000); in the data active = inhibition above about 15%; inconclusive = no clear call, values can overlap the other calls
Target sequence (Q9NXA8 whole entry, looked up): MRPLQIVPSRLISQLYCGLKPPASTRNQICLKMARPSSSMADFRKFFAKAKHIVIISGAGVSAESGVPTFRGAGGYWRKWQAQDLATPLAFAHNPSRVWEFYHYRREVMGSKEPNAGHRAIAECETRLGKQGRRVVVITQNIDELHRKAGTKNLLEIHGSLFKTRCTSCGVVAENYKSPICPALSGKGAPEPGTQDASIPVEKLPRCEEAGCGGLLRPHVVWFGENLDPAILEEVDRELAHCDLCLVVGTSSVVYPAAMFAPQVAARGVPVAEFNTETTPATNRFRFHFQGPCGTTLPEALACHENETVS
Ecoli rRNA inh = reduced GFP signal of wild-type E. coli, primary screen, bacterial rRNA inhibitor project, GFP/RFP fluorescence, OD600, single point. E. coli WT GFP vs humanized-ribosome RFP mutants, 24 h; stronger effect = lower value; DMSO median 0, no signal -100. GFP signal change (wild-type ribosome), % (no concentration beside the values). actives 1.6% (n = 350,000). AID 720706, 2013;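 active = significant combined selectivity score with lowered wild-type GFP, culture density cut under 30%, mutant RFP and density less affected; inactive = any of these conditions unmet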
LGR2 antag = inhibitors of bursicon-induced LGR2 CRE-luciferase signal, primary screen, cell-based, HEK293, CRE-luciferase reporter, bursicon stimulation; Drosophila bursicon receptor LGR2 (rickets); bursicon-stimulated, 4 h; inhibition, % at 9.99 µM; actives 0.35% (n = 380,000);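 active = drop in luminescence signal, shown as inhibition above about 50% in the replicate tests, limit read from the data, passing the limit was not always enough; inconclusive = probably only some replicates passing the limit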;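 also: agonist challenge used bursicon conditioned medium at about half maximal strength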
* hit, by the source's call; ? = inconclusive; · = no result shown; ! = a repeat was not active.

SMILES	PGC1a acetyl inh	PAX8 reporter	EWS-Fli inh	SIRT5 block	Ecoli rRNA inh	LGR2 antag
CCCCCNC(=O)C(c1cc2ccccc2o1)n1c(=O)c(-c2ccccc2)nc2ccccc21 (stereo not given)	·	13.3	-3.2	18.9*	·	-15.6
Cc1cc(C)c(C(=O)C(C)OC(=O)Cc2n[nH]c(=O)c3ccccc23)cc1C (stereo not given)	2.2	5.5	·	15.4*	-4.1	10.1
C[C@H]1CN(C)C(=O)c2cccc(N)c2O[C@H]1CN(C)S(C)(=O)=O	·	·	·	·	1.7	·
COc1ccc2c3c([nH]c2c1)[C@H](CO)N(C)CC31CN(C(=O)c2cccnc2)C1	8.8	·	-16.5	·	2.8	1.9
N#CC1=C(N)Oc2cc3c(cc2C1c1ccc(Cl)cc1)OCO3 (stereo not given)	-10.6	·	5.3	3.5	-23.4*	-0.9
O=C(CCN1C(=O)/C(=C\c2ccccc2)SC1=S)N1CCCCC1	-7.4	-5.8	-9.6	-0.6	1.8	-0.6
COc1ccccc1-c1nnc(NC(=O)CCS(=O)(=O)c2ccc(F)cc2)o1	-0.8	73.6*	0.3	-0.4	·	13.3
CNC(=O)C[C@H]1CC[C@@H]2[C@@H](COc3ccc(NC(=O)c4ccccc4Cl)cc3C(=O)N2C)O1	-4.6	-53.7	-13.6	5.0	-0.4	-15.5
COc1ccc(NC(=O)N(C)C[C@@H]2OCCCC[C@H](C)Oc3ccc(NC(=O)NC4CCCCC4)cc3C(=O)N([C@H](C)CO)C[C@@H]2C)cc1	-11.6	-22.6	-1.7	3.2	-1.1	57.2*
C[C@H](CO)N1C[C@H](C)[C@H](CN(C)CC2CCCCC2)OCCCC[C@H](C)Oc2ccc(NC(=O)Nc3ccccc3)cc2C1=O	8.6	96.7*	22.3	5.2	-0.7	13.2
Nc1ccc(N2CCOCC2)c(S(=O)(=O)Nc2cc(Cl)ccc2Cl)c1	·	22.4	0.5	3.9	-25.8*	15.4
O=C(c1ccncc1)N1CC(=O)N2[C@H](C1)[C@H](c1ccc(C#CCC3CCCC3)cc1)[C@@H]2CO	·	·	·	·	-35.3	·
Cc1ccc2nc(SCC(=O)Nc3cccc(S(=O)(=O)N(C)C)c3)[nH]c2c1	·	-6.4	·	·	·	16.0
CCc1cccc2c(C(=O)CN3C(=O)NC4(CCCCCC4)C3=O)c[nH]c12	-19.1	81.8*	45.1	-1.4	·	-16.2
O=S(=O)(N[C@@H]1CC[C@@H](CCn2cc(C3CC3)nn2)O[C@H]1CO)c1ccc(Cl)cc1	-1.6	1.5	-0.7	-2.0	2.2	19.0
Cc1ccc(S(=O)(=O)Nc2ccc3c(c2)C(=O)N([C@H](C)CO)C[C@H](C)[C@@H](CN(C)Cc2ccc(Cl)c(Cl)c2)OCCCC[C@@H](C)O3)cc1	6.6	19.7	17.6	8.7	1.0	-17.1
CC[N+](CC)(CC#Cc1ccccc1)CC(=O)c1ccc(Cl)cc1	·	16.6	13.0	-0.3	-23.0*	9.7
C[C@H](CO)N1C[C@H](C)[C@H](CN(C)CC2CC2)OCCCC[C@H](C)Oc2ccc(NC(=O)Nc3ccccc3)cc2C1=O	6.2	-1.2	·	0.2	0.2	14.4
O=C(CCCc1ccccc1)c1ccc2c(c1)OCCO2	-8.7	·	86.4*	-6.9	-30.0*	101.3*
CCOC(=O)C1=CCN(S(=O)(=O)c2ccc(C)cc2)[C@H]1c1ccccc1Cl	-45.7	7.8	9.7	0.3	-28.6*	1.0
Cc1ccc(S(=O)(=O)Oc2ccccc2/C=N/Nc2ccc(C(=O)O)cc2)cc1	-6.3	-15.6	-8.0	8.9	-33.4*	14.6
Cc1ccc(S(=O)(=O)N(C)C[C@@H]2Oc3c(NC(=O)Nc4ccc5c(c4)OCO5)cccc3C(=O)N([C@@H](C)CO)C[C@H]2C)cc1	6.1	13.6	-5.9	9.7	-5.8	12.8
CO[C@@H]1CN(C)C(=O)c2cc(NC(=O)C3CCC3)ccc2OC[C@H](C)N(Cc2cccnc2)C[C@@H]1C	-3.5	8.0	-12.9	-10.2	2.9	2.3
O=C(c1ccc(F)cc1)N1C[C@@H]2[C@H](c3ccccc31)[C@@H](CO)N2Cc1ccc2c(c1)OCO2	-1.5	6.8	3.9	0.4	-9.3	8.9
O=C(COC(=O)c1cc(=O)[nH]c2ccccc12)Nc1cccc(S(=O)(=O)N2CCOCC2)c1	-4.7	19.4	4.0	2.5	-17.1*	7.1
SMILES	PGC1a acetyl inh	PAX8 reporter	EWS-Fli inh	SIRT5 block	Ecoli rRNA inh	LGR2 antag
CCOC(=O)C(Cc1ccc(O)c([N+](=O)[O-])c1)N1C(=O)c2ccccc2C1=O (stereo not given)	·	7.4	4.4	1.7	-25.4*	-13.3
CO[C@@H]1CN(C)C(=O)c2ccc(NC(=O)C3CCC3)cc2OC[C@@H](C)N(C(=O)CN(C)C)C[C@H]1C	3.2	-29.6	·	-1.9	1.6	2.3
Cc1noc(C)c1NC(=O)Nc1ccc2c(c1)CC(=O)N([C@H](C)CO)C[C@H](C)[C@@H](CN(C)Cc1ccc(C(F)(F)F)cc1)O2	3.6	13.7	12.2	·	1.0	-6.3
Cc1ccc(-c2nc(-c3ccncc3)no2)cc1C	4.0	-135.2	15.3	5.6	2.1	?
Oc1c(CN2CCOCC2)cc(COCc2ccccc2)c2cccnc12	16.2	65.9*	·	·	·	31.4
O=C(CC1SC(=Nc2ccc(OC(F)F)cc2)N(CCN2CCOCC2)C1=O)Nc1ccccc1 (stereo not given)	2.5	64.4*	8.5	-0.3	-11.4	-1.2
Cc1ccc(C(=O)C(C)OC(=O)Cc2n[nH]c(=O)c3ccccc23)cc1 (stereo not given)	-0.3	16.0	-5.9	-3.6	-5.5	5.9
COC(=O)C1=CN(CC2CCCO2)C=C(C(=O)OC)C1c1cc(OC)c(OC)c(OC)c1 (stereo not given)	·	22.7	·	·	·	·
COCCNC(=O)/C(C#N)=C/c1ccc(O)c([N+](=O)[O-])c1	·	9.9	0.7	-0.2	10.5	4.3
CCC(=O)N1[C@H](C(=O)NC2CCC2)[C@@H](CO)[C@@H]2Cn3c(ccc(-c4ccc(F)cc4)c3=O)[C@@H]21	·	-9.9	-10.5	-10.9	0.9	-25.7
C[C@H](CO)N1C[C@H](C)[C@H](CN(C)S(=O)(=O)c2ccc(F)cc2)Oc2c(NC(=O)NC3CCCCC3)cccc2C1=O	3.6	62.0*	14.7	1.4	-10.6	·
CC(NNC(=S)N1CCN(c2ccccn2)CC1)c1nccc2ccccc12 (stereo not given)	17.6	71.8*	25.8	-1.7	-0.6	-7.2
O=C(Nc1cccc2ccccc12)N1N=CCC1c1ccccc1 (stereo not given)	3.3	-85.1	-88.4	1.7	-28.4*	-24.6
Cc1ccc(-c2noc(CN(C(=O)c3ccc4c(c3)OCO4)C(C)C)n2)cc1	12.3	8.1	·	-2.2	3.2	22.8
CCC(=O)Nc1ccc2c(c1)C(=O)N(C)C[C@H](OC)[C@H](C)CN(CCC(F)(F)F)[C@@H](C)CO2	-12.0	-7.8	-0.7	3.5	0.5	-9.1
CO[C@@H]1CN(C)C(=O)c2ccc(NC(=O)c3ccccc3)cc2OC[C@@H](C)N(C)C[C@H]1C	·	·	·	0.2	-0.6	-4.1
NC(=S)NNc1c(F)c(F)c(F)c(F)c1F	·	3.4	16.5	1.5	-25.6*	32.2
CCOC(=O)c1ccc(NC(=O)CNC(=O)c2ccccc2)cc1	21.7	7.2	·	·	·	·
C[C@@H]1CCCCO[C@H](CN(C)Cc2ccc(Cl)c(Cl)c2)[C@H](C)CN([C@@H](C)CO)C(=O)c2cc(NS(=O)(=O)c3ccccc3)ccc2O1	2.1	44.2	2.6	16.0*	-1.4	18.9
C[C@@H]1CN([C@@H](C)CO)S(=O)(=O)c2ccc(C#Cc3ccccn3)cc2O[C@@H]1CN(C)Cc1cccc(F)c1	-16.4	·	10.7	19.8*	-6.4	9.9

High-throughput results as filed in PubChem.
